# Source: PubChem BioAssay
# Values joined by “and” are separate entries in the source; they are usually repeats but may differ in a detail not shown here. Identical values can stand only once. Active and inactive are the calls of the source. Unless noted, no stated cut-off is given here; in the data, active means parasite load remaining mostly below about 12% (no sharp cut-off); inactive means mostly above about 10%.
# Experiment: compounds altering viability of human ES cells (AID 493140; call rule not given here;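 further: cells exposed to compounds for four days before counting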)
# Conditions: human embryonic stem cell survival screen; stronger effect = higher value
row,SMILES,survival
1,CC(=O)Nc1cc2ccccc2oc1=O,3.5 (inactive)
2,CC(=O)c1cc2ccccc2oc1=O,6.92 (inactive)
3,CCc1cc(Cl)c(OC)c(C(=O)NCC2CCCN2CC)c1O (configuration not stated),1.5 (inactive)

# Experiment: P. berghei load reduction in hepatocytes – cell-based, HepG2, luciferase luminescence, HepG2 viability, primary screen (AID 624349);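 further: 100% = mean of DMSO negative control wells on the same plate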
# Conditions: P. berghei liver stage in HepG2, luciferase luminescence, concentration not given here; parasite load remaining: stronger effect = lower value; viability: measured here: HepG2 viability without parasites
SMILES,viability,parasite load remaining
CCCCC(=O)O[C@]1(C(=O)CO)CCC2C3CCC4=CC(=O)CC[C@]4(C)C3[C@@H](O)C[C@@]21C (some centres not stated),98.3%,79% (inactive)
CCCCC/C=C/CCC(=O)N[C@H]1[C@H](Oc2c3cc4cc2Oc2ccc(cc2Cl)[C@@H](O[C@@H]2O[C@H](CO)[C@@H](O)[C@H](O)[C@H]2NC(C)=O)[C@@H]2NC(=O)[C@H](NC(=O)[C@@H]4NC(=O)[C@H]4NC(=O)C(Cc5ccc(c(Cl)c5)O3)NC(=O)[C@H](N)c3ccc(O)c(c3)Oc3cc(O)cc4c3)c3ccc(O)c(c3)-c3c(OC4O[C@H](CO)[C@@H](O)[C@H](O)[C@@H]4O)cc(O)cc3[C@@H](C(=O)O)NC2=O)O[C@H](CO)[C@@H](O)[C@@H]1O (some centres not stated),99.2%,146% (inactive)
CC(C)(C)NCC(O)COc1cccc2c1CCCC2=O (configuration not stated),103%,76.4% (inactive)
CC(C)CCCC(C)[C@H]1CCC2C3CC=C4C[C@@H](O)CC[C@]4(C)C3CC[C@@]21C (some centres not stated),101%,39.9% (inactive)
CCC(=O)OCC(=O)[C@@]1(OC(=O)CC)[C@@H](C)CC2C3CCC4=CC(=O)C=C[C@]4(C)C3(F)[C@@H](O)C[C@@]21C (some centres not stated),83.8%,25.9% (inactive)
CC(=O)Nc1ccc(S(=O)(=O)Nc2onc(C)c2C)cc1,98%,53.8% (inactive)
CO/N=C(\C(=O)NC1C(=O)N2C(C(=O)OCOC(=O)C(C)(C)C)=C(/C=C\c3scnc3C)CSC12)c1csc(N)n1 (configuration not stated),81.5% and 105%,101% (inactive) and 42.8% (inactive)
